# Hits are enriched below; roughly 12% of the tested compounds scored in any of these assays.
# Cycloheximide cs: counter-screen for Shiga toxin inhibitors: cycloheximide protein synthesis inhibition | max response, % | 300,000 compounds, 12% hits | cell reporter, cycloheximide protein synthesis inhibition counterscreen | AID 2314; in the data active = max response mostly above about 13%, no sharp cut-off; inactive = mostly below about 14%; note: read at 38.3 µM for the half of the compounds with a filed dose; 0% is about no effect
# LASV entry inh: inhibitors of Lassa virus binding or cell entry; Lassa virus pseudotype entry inhibition, cell reporter; Potency, µM (highest dose often 37.9 µM), inactives show top-dose activity change, negative = inhibition, usual class: inhibitors; 300,000 compounds, 1.2% hits; calls by dose curve; tested in HEK293 cells; note: potency is the fitted concentration of half-maximal effect; % is set by controls: 0 for no effect and ±100 for the full control effect; nearly all actives have a fitted effect of over 50% in size
# Marburg entry inh: inhibitors of Marburg virus binding or cell entry. Marburg virus pseudotyped entry inhibition, cell reporter. Potency, µM (top dose mostly 37.8 µM), for inactives: at the top dose activity change, negative = inhibition, actives largely listed as inhibitors. 300,000 compounds, 1.8% hits. AID 540276; calls by dose curve; tested in HEK293 cells; note: potency is the fitted concentration of half-maximal effect; % is set by controls: 0 for no effect and ±100 for the full control effect
# Shiga inhibitor: Shiga toxin inhibition | Vero cells, Shiga toxin protein synthesis inhibition reporter | inhibition, % at 38.7 µM | 290,000 compounds, 9.2% hits | AID 2315; in the data active = inhibition mostly above about 28%, no sharp cut-off; inactive = mostly below about 43%; note: 0% is about no effect
# * hit, by the source's call; ? = inconclusive; . = no result given; ! = a repeat was not active; [ ] = another dose, or the depositor's remark.
SMILES,Cycloheximide cs,LASV entry inh,Marburg entry inh,Shiga inhibitor
O=C(CSc1nnc(-c2ccc(F)cc2)o1)N1CCCCC1,26.8*,21.7%[46.1 µM],?,67.4*
CCc1ccc(NC(=S)Nn2cnnc2)cc1,11.4,2.6%,5.9%[46.1 µM],-15.4
CCCCN1CCc2nc(N3CCN(c4ncccn4)CC3)ncc2C1,.,-13.6%[46.1 µM],.,.
Oc1cc2c(cc1O)[C@@H](c1ccccc1)CNCC2,-3.7,-25.1%,-21.4%,-21.7
Cc1ccc(CNC(=O)Nc2ccccc2)cc1,33.3*,-14.6%,-20.0%,123.4*
COc1ccc([C@@H]2[C@@H]3C(=O)N(C(C)(C)C)C(=O)[C@@H]3[C@]3(CC(C)C)C(=O)N(c4ccc(C(F)(F)F)cc4)C(=O)N23)cc1,-2.5,.,.,-1.7
O=C(O)Cn1c(=O)c(F)cn(C2CCCO2)c1=O (centres undefined),-4.9,1.4%,0.1%[46.1 µM],-6.0
CC(C)COC(=O)n1ccc(C(=O)N2CCCCC2)n1,8.0,?,?,22.0
O=C(CCN1C(=O)c2ccccc2C1=O)N1CCOCC1,-2.8,2.9%,21.8%[46.1 µM],-5.1
COc1ccc(OC)c(/C=C/C(=O)c2ccc3c(c2)OCCO3)c1,25.2*,.,.,26.2*
Cc1cs/c(=N\N=C2CCCCC2)n1Cc1ccco1,33.5*,-18.4%[46.1 µM],3.1%[46.1 µM],69.0*
Cc1cc(C)cc(NC(=O)C2CCCN(c3nnc(-n4c(C)ccc4C)s3)C2)c1 (centres undefined),.,4.1%[46.1 µM],-8.9%[46.1 µM],.
COc1cc(/C=C(/C#N)c2nc3ccccc3[nH]2)ccc1OCc1ccc(C(=O)O)o1,10.4,12.9%,?,49.9
Cc1ccc(NC(=S)N2CCSC2c2cccs2)cc1 (centres undefined),28.8*,-26.5%,?,131.6*
Cc1ccc(S(=O)(=O)NCC2(c3ccccc3)CCOCC2)cc1,3.2,.,.,-20.4
Cc1ccc(C)n1-c1ccc(C(=O)NN=C2CCCC2)cc1,7.9,23.5%,20.4%[46.1 µM],25.8
Cc1ccc2nc(NC(=O)c3ccc4ncsc4c3)sc2c1,32.7*,.,.,59.5*
CNC(=O)c1sc(-c2ccc(Cl)cc2)nc1C,52.8*,?,-14.1%,112.2*
Cc1cc(C(=O)OCc2nc3ccccc3s2)c(C)o1,52.7*,13.4%,-28.0%,105.2*
O=C(NCC(c1ccc2c(c1)OCO2)N1CCN(c2ccccc2)CC1)C(=O)Nc1cccc(F)c1 (centres undefined),.,-13.3%[46.1 µM],.,.
COc1ccccc1NC(=O)Nc1ccc(N2CCOCC2)cc1,50.9*,?,?,84.1*
O=C(NC(Cc1ccccc1)C(=O)O)/C(=C\c1ccco1)NC(=O)c1ccco1 (centres undefined),19.1*,-9.7%,?,18.5
O=C(COC(=O)C12CC3CC(CC(C3)C1)C2)Nc1ccccc1F,19.2*,-16.9%,?,12.9
CCc1ccc(NC(=O)Nn2cnnc2)cc1,17.4*,-13.9%[46.1 µM],4.9%[46.1 µM],24.1
CCOC(=O)c1c(C)oc2nc(C)nc(NCCCN3CCN(c4ccc(F)cc4)CC3)c12,.,-4.8%[46.1 µM],.,.
SMILES,Cycloheximide cs,LASV entry inh,Marburg entry inh,Shiga inhibitor
CCOC(=O)c1cnc2ccccc2c1NCc1ccco1,22.6*,.,.,52.1*
COc1ccc(C2CC(c3ccccc3)Oc3cc4c(cc32)OCO4)cc1 (centres undefined),23.0,.,.,21.5
Cc1ccc(C2NC(=O)c3c(sc4c3CCN(C)C4)N2)o1 (centres undefined),-1.6,23.2%,11.4%,-12.9
COc1cc(OC)cc(C(=O)Nc2cc(-c3nc4ccccc4s3)ccc2OC)c1,.,7.7%[46.1 µM],3.1%[46.1 µM],.
COc1ccc(OC)c(CN2CCCC(C(=O)c3ccccc3SC)C2)c1 (centres undefined),0.6,?,2.51µM*,9.1
Clc1ccc(-c2nc3ccccn3c2CN2CCCCC2)cc1,18.6*,.,.,40.3
C=CCn1nc2n(c1=O)-c1ccccc1SC2,13.2,.,.,23.8
COc1ccc(C2=NN(CC(=O)Nc3cc(C)ccc3C)C(=O)CC2)cc1,-3.1,.,.,-1.8
CCc1nnc(NC(=O)CSc2nc3c(cc2C#N)CCC3)s1,32.0*,-17.2%,?,70.2*
O=C(OCn1ncc(Br)c(Br)c1=O)c1ccc(F)cc1,23.9*,12.6µM*,5.62µM*,13.4
O=C(CCN1CCN(c2ccccc2)CC1)N/N=C/c1ccccc1O,11.0,?,?,51.3
NC(=O)COC(=O)c1ccc(Oc2ccccc2)cc1,27.8*,8.2%,-10.6%,34.4
Cc1ccccc1NCC(=O)c1ccc(Br)cc1,-3.6,-2.8%,7.9%,-9.1
O=C(CNC(=O)c1cccs1)OCC(=O)c1ccc([N+](=O)[O-])cc1,1.9,8.7%,-24.1%[46.1 µM],48.0
CC(C)Cc1ccc(/C=C/C(=O)N2CCOCC2)cc1,46.2*,?,?,55.9*
COc1ccc(CNC(=O)Cc2cccs2)cc1OC,28.2*,9.4%,14.7%,54.1
CC12CC3CC(C)(C1)CC(C(=O)NNC(=O)c1ccncc1)(C3)C2,-2.5,.,.,-11.3
CCc1ccc2oc(-c3cc(NC(=O)c4cc([N+](=O)[O-])ccc4N4CCOCC4)ccc3Cl)nc2c1,.,0.9%[46.1 µM],?,.
CCOC(=O)C1=C(O)C(=O)N(CCCn2ccnc2)C1c1ccc(OC)cc1 (centres undefined),1.1,.,.,6.5
C/C(=N\Nc1ccc(S(=O)(=O)N2CCCCC2)cn1)c1ccc(O)cc1,.,-1.1%,-12.0%,.
O=C(N/N=C\c1ccc(Cl)s1)c1ccc(Cn2cccn2)o1,8.3,?,7.9%,-1.8
CC(C)c1ccc(NC(=O)Cc2c(C(=O)O)n(C)c3ccccc23)cc1,-1.1,8.5%,0.2%,-2.3
CCN(C(C)=O)c1ccc(Oc2nc(OC)cc(OC)n2)cc1,21.0,-16.0%,10.5%[46.1 µM],1.5
CC1CC=CC2C1C(=O)N(Cc1ccccc1)C2c1cccc([N+](=O)[O-])c1 (centres undefined),8.3,.,.,-2.4
CC1CCC(NC(=O)c2ccc3c(c2)OCO3)CC1 (centres undefined),43.1*,3.55µM*,?,52.7*
SMILES,Cycloheximide cs,LASV entry inh,Marburg entry inh,Shiga inhibitor
C=CCc1ccc(OCCn2cccc2C=O)c(OC)c1,49.1*,?,?,116.3*
O=C(Cc1c(O)c2ccccc2[nH]c1=O)NCc1ccccc1F,60.2*,2.1%,-2.4%,93.5*
Cc1occc1-c1nnc(SCC(N)=O)o1,13.5,11.4%[46.1 µM],-2.9%[46.1 µM],35.1
Cc1csc(NC(=O)Cc2ccc(Br)cc2)n1,31.3*,14.2%,-17.2%,61.0
COC(=O)CSc1nnc(Cc2ccccc2)n1-c1ccc(C)cc1,14.3*,?,5.8%,0.0
CCSc1nc(C2CC2)cc(-c2ccco2)c1C#N,-4.1,5.3%,-3.5%,-10.3
COc1ccc(C(=O)C(=NNc2ccccc2)c2ccc(OC)cc2)cc1,.,-19.8%[46.1 µM],?,.
C/C(=N\NC(=O)c1cccs1)c1ccncc1,35.9*,.,.,107.1*
O=C(Nc1ccccc1C(F)(F)F)c1cc(-c2cccc(O)c2)on1,20.2*,0.7%,25.1%,26.7
COc1ccccc1CCNC(=O)Cc1c(C)c2cc3c(C(C)(C)C)coc3c(C)c2oc1=O,.,22.3%[46.1 µM],5.6%[46.1 µM],.
Cc1ccc(-c2noc(CN3CCCCC3)n2)cc1,49.3*,?,?,91.1*
O=C(N/N=C/c1ccc(Cl)cc1Cl)c1n[nH]c2c1CCCC2,20.7*,?,?,67.2*
COC(=O)C1=C(C(=O)OC)[C@@H]2N(Cc3ccccc3)c3ccccc3[C@@]23C[C@@H](CO)N(C(=O)CC(C)C)C3=N1,.,.,-37.7%[14.2 µM],.

# Bioassay records from PubChem.
